PubChem BioAssay (NCATS)
Records with an inconclusive call do not appear. Calls of active or inactive are those of the source. The call rests on the fitted dose curve; in most records, active means well fitted cell-killing curve with a large enough effect; inconclusive means small, poorly fitted or top-dose-only effect, or effect the other way; inactive means no such curve, though single readings can be large or run the other way.
Potency means the concentration at half of the fitted maximal effect.

Assay: Quantitative High-Throughput drug screen in 47 multiple myeloma cell lines against the NCATS MIPE library collection: JJN3_DSMZ cell viability assay (AID 1918966; further: nearly all actives have a fitted effect of over 50% in size)
Conditions: JJN3 myeloma cells viability, CellTiter-Glo ATP, 48 h; series mostly up to 45.8 µM
Source text: PI: Beverly A. Mock Ph.D.
Laboratory of Cancer Biology and Genetics,
Center for Cancer Research, National Cancer Institute,
National Institute of Health, Bethesda, Maryland
Drug resistance and disease progression are common in multiple myeloma (MM) patients, underscoring the need for new therapeutic combinations. […] We hypothesized that effective combinations would reduce MYC expression and enhance p16 activity. […] These preclinical data identify potentially useful drug combinations for evaluation in drug-resistant MM and reveal potential mechanisms of combined drug sensitivity.
Described herein is the primary MIPE qHTS used to cherrypick compounds. Validated compounds were then further tested for potential synergistic activiy.
[1] Peat TJ, Gaikwad SM, Dubois W, Gyabaah-Kessie N, Zhang S, Gorjifard S, Phyo Z, Andres M, Hughitt VK, Simpson RM, Miller MA, Girvin AT, Taylor A, Williams D, D'Antonio N, Zhang Y, Rajagopalan A, Flietner E, Wilson K, Zhang X, Shinn P, Klumpp-Thomas C, McKnight C, Itkin Z, Chen L, Kazandijian D, Zhang J, Michalowski AM, Simmons JK, Keats J, Thomas CJ, Mock BA. Drug combinations identified by high-throughput screening promote cell cycle transition and upregulate Smad pathways in myeloma. Cancer Lett. 2023 Aug 1;568:216284. doi: 10.1016/j.canlet.2023.216284. Epub 2023 Jun 24. PMID: 37356470; PMCID: PMC10408729.
SEQUENCE No. (e.g., 1, 2, 3, etc.); […] (e.g., Cells, Incubation, Reagent, etc.); VALUE and DESCRIPTION.
1; Cells; 5 uL; white, solid bottom 1536-well Greiner assay plate.
2; Compounds; 23 nL; Kalypsis pin tool (Wako USA) equipped with a 1536-well pin head to transfer to the assay plates.
3; Incubation; 48 hours; 37C incubation.
4; Reagent;5uL; CellTiter Glo (Promega).
5; Detector; 425V; Luminescence; Viewlux PerkinElmer.
NOTES (numbers refer to Sequence numbers above)
1. The cell-based screening methods employed in this study were like those previously published. Briefly, the corresponding myeloma cell lines were screened in 1,536-well plates with 500 cells, 5-uL per well for inhibition of cell viability (assessed by measuring ATP levels with CellTiterGlo).
2. NCATS MIPE 4.0 library of approved and investigational drugs were added using the Kalypsis pin tool. Wells treated with DMSO only for 100% viability and media only wells for 0% viability were used as controls.
3. The assay plates were covered and incubated for 48 hours in a 37C, 5% CO2 incubator with controlled humidity.
4. After 48 hours, CellTilter-GloTM luminescent substrate mix (Promega) reagent was added to the assay plate and plates we incubated for 5 min at room temperature.
5. Signal was measured as median relative luminescence units on a ViewLux (PerkinElmer) multiplate reader.
[1] Heske CM, Davis MI, Baumgart JT, Wilson K, Gormally MV, Chen L, Zhang X, Ceribelli M, Duveau DY, Guha R, Ferrer M, Arnaldez FI, Ji J, Tran HL, Zhang Y, Mendoza A, Helman LJ, Thomas CJ. Matrix Screen Identifies Synergistic Combination of PARP Inhibitors and Nicotinamide Phosphoribosyltransferase (NAMPT) Inhibitors in Ewing Sarcoma. Clin Cancer Res. 2017 Dec 1;23(23):7301-7311. doi: 10.1158/1078-0432.CCR-17-1121. Epub 2017 Sep 12. PMID: 28899971; PMCID: PMC6636827.
For Cn1cc(-c2ccncc2)c(-c2ccc(OCc3ccc4ccccc4n3)cc2)n1, the Potency was 3.72 µM (active). In the case of Nc1cc(C(F)(F)F)c(-c2cc(N3CCOCC3)nc(N3CCOCC3)n2)cn1, the Potency is reported as 3.72 µM (active). With CNC(=O)c1ccc(-c2cnc3ncc(Cc4ccc5ncccc5c4)n3n2)cc1F the Potency was 5.9 µM (active). For COc1cc2c(Nc3ccc(NC(=O)c4ccccc4)cc3)ncnc2cc1OCCCN1CCOCC1, the Potency was 23.5 µM (active). For COc1ccc(OC)c(-c2nnc3ccc(-c4ccc(OC)c(O[C@@H]5CCOC5)c4)nn23)c1, the Potency was 16.6 µM (active). For Cc1cc(Nc2cc(CN3CCOCC3)c3nc(C)c(Cc4ccc(Cl)cc4F)n3n2)n[nH]1, the Potency was 18.7 µM (active). With O=C(CCCCCCC(=O)Nc1ccc([C@H]2O[C@@H](CSc3nc(-c4ccccc4)c(-c4ccccc4)o3)C[C@@H](c3ccc(CO)cc3)O2)cc1)NO the Potency was 13.2 µM (active). In the case of CN1CCN(c2cc(C(=O)Nc3ccc4c(c3)-c3c(c(C(N)=O)nn3-c3ccc(F)cc3)CC4)c(Cl)cn2)CC1, the Potency is reported as 0.235 µM (active). In the case of NC(=O)Nc1cc(-c2cccc(F)c2)sc1C(=O)N[C@H]1CCCNC1, the Potency is reported as 1.32 µM (active). With Cc1c(CN2CCN(S(C)(=O)=O)CC2)sc2c(N3CCOCC3)nc(-c3cnc(N)nc3)nc12 the Potency was 0.0469 µM (active). With COc1cc(-c2nn(C3CCC(N4CCN(C(C)=O)CC4)CC3)c3ncnc(N)c23)ccc1NC(=O)c1cc2ccccc2n1C (stereo not given) the Potency was 7.43 µM (active). For CC1(C)CC(=O)c2c(C(F)(F)F)nn(-c3ccc(C(N)=O)c(NC4CCC(OC(=O)CN)CC4)c3)c2C1 (stereo not given), the Potency was 0.132 µM (active). In the case of C=C1C(=CC=C2CCC[C@]3(C)[C@@H]([C@H](C)C=C[C@H](C)C(C)C)CC[C@@H]23)C[C@@H](O)C[C@@H]1O, the Potency is reported as 0.833 µM (active). With CC1(C)O[C@@H]2C[C@@H]3[C@H]4C[C@@H](F)C5=CC(=O)C=C[C@]5(C)[C@@]4(F)[C@@H](O)C[C@]3(C)[C@]2(C(=O)CO)O1 the Potency was “inactive”. With CC(C)(C)OC(=O)Nc1ccc(-c2cc(C(=O)NCCCCCCC(=O)NO)no2)cc1 the Potency was 2.35 µM (active). For CN(C)Cc1c(C(=O)NCCOc2ccc(C(=O)NO)cc2)oc2ccccc12, the Potency was 0.833 µM (active). With COc1ccc(F)c(F)c1C(=O)c1cnc(NC2CCN(S(C)(=O)=O)CC2)nc1N the Potency was 1.32 µM (active). In the case of Cc1[nH]c2ccccc2c1CCNCc1ccc(C=CC(=O)NO)cc1, the Potency is reported as 0.0935 µM (active). In the case of CNC(=O)c1nn(C)c2c1C(C)(C)Cc1cnc(Nc3ccc(N4CCN(C)CC4)cc3)nc1-2, the Potency is reported as 4.69 µM (active). In the case of Nc1nc(NCCNc2ncc(-n3ccnc3)c(-c3ccc(Cl)cc3Cl)n2)ccc1[N+](=O)[O-], the Potency is reported as 6.62 µM (active). For COc1cc2c(Oc3ccc(-c4cnc(Nc5ccc(F)cc5)n(C)c4=O)cc3F)ccnc2cc1OCCCN1CCOCC1, the Potency was 11.8 µM (active). In the case of COc1cc2c(cc1-c1c(C)noc1C)ncc1[nH]c(=O)n([C@H](C)c3ccccn3)c12, the Potency is reported as 6.62 µM (active). With CC(C)C[C@H](NC(=O)CNC(=O)c1cc(Cl)ccc1Cl)B(O)O the Potency was 0.105 µM (active). For CN(C)CC=CC(=O)Nc1cc2c(Nc3ccc(F)c(Cl)c3)ncnc2cc1O[C@H]1CCOC1, the Potency was 4.69 µM (active). For Cc1cc(Nc2cc(N3CCN(C)CC3)nc(Sc3ccc(NC(=O)C4CC4)cc3)n2)n[nH]1, the Potency was 16.6 µM (active). With CCCCN1CCC(CNC(=O)c2c3n(c4ccccc24)CCCO3)CC1 the Potency was 2.09 µM (active). For C#Cc1cccc(Nc2ncnc3cc(OC)c(OCCCCCCC(=O)NO)cc23)c1, the Potency was 0.132 µM (active). With c1cc(-c2cnn3cc(-c4ccc(OCCN5CCCCC5)cc4)cnc23)ccn1 the Potency was 8.33 µM (active). With C[C@@H](Oc1cc(-c2cnn(C3CCNCC3)c2)cnc1N)c1c(Cl)ccc(F)c1Cl the Potency was 8.33 µM (active). For O=C(Nc1nc2cccc(-c3ccc(CN4CCS(=O)(=O)CC4)cc3)n2n1)C1CC1, the Potency was 7.43 µM (active). For C[C@@H]1CN(CC(=O)Nc2ccc3c(c2)Cc2cccc(-c4cc(=O)cc(N5CCOCC5)o4)c2S3)C[C@H](C)O1, the Potency was 13.2 µM (active). In the case of C=CC(=O)Nc1cccc(Oc2nc(Nc3ccc(N4CCN(C)CC4)cc3OC)ncc2Cl)c1, the Potency is reported as 20.9 µM (active). For O=C(C=Cc1cccc(S(=O)(=O)Nc2ccccc2)c1)NO, the Potency was 3.4 µM (active). For CCC[C@H](NC(=O)C(C#N)=Cc1cccc(Br)n1)c1ccccc1, the Potency was 2.09 µM (active). With C=C1C(=CC=C2CCCC3(C)[C@@H]([C@H](C)C=CC=CC(O)(CC)CC)CC[C@@H]23)C[C@@H](O)C[C@@H]1O (stereo not given in full) the Potency was 18.7 µM (active). In the case of CCN(CC)CCCCNc1ncc2cc(-c3cc(OC)cc(OC)c3)c(NC(=O)NC(C)(C)C)nc2n1, the Potency is reported as 20.9 µM (active). For C[C@@H]1COC(Nc2ccc3ncnc(Nc4ccc(OCc5nccs5)c(Cl)c4)c3c2)=N1, the Potency was 20.9 µM (active). With Cc1ccc(-c2ncn(-c3ccc(Nc4nccc(-c5cccc(N6CCOCC6)c5)n4)cc3)n2)cn1 the Potency was 0.235 µM (active). For Cn1c2cc(S(C)=O)sc2c2cnn(Cc3cccc(N)c3)c(=O)c21 (stereo not given), the Potency was “inactive”. In the case of COc1cc(=C2C=c3ccccc3=N2)[nH]c1=Cc1[nH]c(C)cc1C, the Potency is reported as 1.87 µM (active).
